# Screening data: PubChem, National Center for Advancing Translational Sciences (NCATS)
# A selection: hits, their analogues and other compounds. The true share with any hit is near 7.4%.
# Rab9 prom act – activates the Rab9 promoter. Huh7 Rab9 promoter-luciferase reporter, luminescence, 24 h. Potency, µM (doses to about 9.22 µM), for inactives: at the highest dose activation, negative = inhibition, actives largely listed as activators. 320,000 tested, 2.8% active. AID 485297; further: % of control where 0% means no effect; nearly all actives have a fitted effect of over 60% in size
#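 Promoter activation is measured as luciferase luminescence in Huh7 cells stably transfected with a Rab9 promoter–luciferase construct, following 24 h compound exposure at 37 °C and 10 min reagent incubation at ambient temperature.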
# KinaseGlo FLuc – counter-screen: inhibitors of Kinase-Glo firefly luciferase | Kinase-Glo luciferase, ATP luminescence, 8 min | Potency, µM (series often up to 38.3 µM), without a hit: top-dose activity change, negative = inhibition, usual class: inhibitors | 200,000 tested, 0.28% active | AID 1379; further: on the % scale 0 is the no-effect control and ±100 the full control effect; nearly all actives have a fitted effect of over 60% in size
#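 Kinase-Glo luciferase light output from ATP and luciferin was measured with 10 uM ATP, within the enzyme's linear range. Buffer: 50 mM imidazole pH 7.2, 50 mM KCl, 7 mM MgCl2, 0.01% Tween 20, 0.05% BSA; luminescence read after 8 min at ambient temperature.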
# FLuc modulator – counter-screen for miR-21 project: firefly luciferase inhibitors or activators | P08659 | purified FLuc, Km substrates, luminescence inhibition | Potency, µM (titrated, usually from 57.5 µM), without a hit: at the highest dose activity change, negative = inhibition, usual class: inhibitors | 360,000 tested, 6.9% active | AID 588342;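 further: plate controls were vehicle for no effect and reference inhibitor for full effect; nearly all actives have a fitted effect of over 55% in size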
# Target sequence (P08659 whole entry, looked up): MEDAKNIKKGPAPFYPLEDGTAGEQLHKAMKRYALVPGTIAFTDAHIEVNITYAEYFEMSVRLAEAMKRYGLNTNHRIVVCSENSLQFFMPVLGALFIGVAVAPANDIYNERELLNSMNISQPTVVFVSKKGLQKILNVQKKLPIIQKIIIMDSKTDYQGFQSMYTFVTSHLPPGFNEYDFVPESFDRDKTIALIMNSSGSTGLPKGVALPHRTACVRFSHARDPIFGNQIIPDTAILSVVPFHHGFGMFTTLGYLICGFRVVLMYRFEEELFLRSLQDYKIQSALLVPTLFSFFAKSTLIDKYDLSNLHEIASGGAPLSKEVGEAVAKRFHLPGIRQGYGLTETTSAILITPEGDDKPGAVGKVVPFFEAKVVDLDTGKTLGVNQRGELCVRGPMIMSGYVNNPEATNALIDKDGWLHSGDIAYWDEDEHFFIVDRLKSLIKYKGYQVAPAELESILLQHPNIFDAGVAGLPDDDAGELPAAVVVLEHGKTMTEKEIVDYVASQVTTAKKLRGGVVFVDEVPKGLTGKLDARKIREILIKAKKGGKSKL
#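 Purified P. pyralis luciferase, 10 nM final, with Km-level 10 uM D-luciferin and 10 uM ATP in 50 mM Tris acetate pH 7.5, 10 mM Mg acetate, 0.01% Tween-20, 0.05% BSA; 6-point qHTS titration about 60 µM downward; luminescence read.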
# NPC1 promoter act – activates the NPC1 promoter. AID 485313. 320,000 tested, 2.4% active. Huh7 NPC1 promoter luciferase reporter, 24 h. Potency, µM (top dose mostly 9.22 µM), for the others: at the top dose activation, actives largely listed as activators; further: % of control where 0% means no effect; nearly all actives have a fitted effect of over 60% in size
#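 In 1536-well qHTS, Huh7 cells harboring an NPC1 promoter–luciferase construct received compound for 24 h; activation was quantified by luminescence following luciferase reagent addition.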
# ELG1 genotoxic – induces genotoxicity in HEK293T cells with luciferase-tagged ELG1; Potency, µM (top dose mostly 46 µM), inactives show top-dose activity change, positive = activation, hits mostly activators; 330,000 tested, 1.3% active; HEK293T ELG1-luciferase reporter, luminescence, 16 h; further: % of control where 0% means no effect; nearly all actives have a fitted effect of over 60% in size
#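 Quantitative HTS format in 1536-well plates. HEK293T ELG1-luciferase reporter cells receive test compound and are incubated 16 hr at 37 °C, 5% CO2; ONE-Glo added, 30 min room temperature, then luminescence read.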
# SMN2 splice enh – enhancers of SMN2 splice variant expression; HEK293 SMN2-luciferase splicing reporter, luminescence, 30-36 h; Potency, µM (top dose mostly 46.1 µM), without a hit: at the highest dose activity change, positive = activation, most hits filed as activators; 210,000 tested, 2.8% active; AID 1458; further: % of control where 0% means no effect; nearly all actives have a fitted effect of over 55% in size
#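 HEK293 cells carry an SMN2 […]–luciferase reporter in which exon 7 inclusion puts luciferase in frame. Cells were plated 10-12 h before compound addition, then incubated 30-36 h at 37C. ONE-Glo luminescence was read; sodium butyrate at 4.5 mM final served as control.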
# Numbers without * were called inactive; u = inconclusive; x = no result shown; [ ] = remark or other dose. The call rests on the fitted dose curve; in most records, active means well fitted curve in the direction sought with a large enough effect; inconclusive means small, poorly fitted or top-dose-only effect, or another doubt; inactive means no such curve, though single readings can be large; an effect the other way counts as inactive or inconclusive. Potency means the concentration at half of the fitted maximal effect.
SMILES,Rab9 prom act,KinaseGlo FLuc,FLuc modulator,NPC1 promoter act,ELG1 genotoxic,SMN2 splice enh
Cc1cccn2cc(-c3ccc4c(c3)NC(=O)CO4)nc12,u,x,11µM*,25%,11%,x
COc1ccc2nc(-c3cccc(N)c3)[nH]c2c1,2.5µM*,13µM*,2.4µM*,1.6µM*,u,x
COC(=O)N/N=C\c1cccc(OC(=O)c2cccs2)c1,-4%,-2%,-15%,-2%,7%,6%
CCN(CC)CCn1c(-c2ccccc2)nc2c(NC3CCCCC3)nc(C)nc21,x,-3%,x,x,x,-8%
COC(=O)CSc1nc2cc(OC)ccc2cc1C#N,1.4µM*,x,9.5µM*,1.4µM*,1.5µM*,x
COC(=O)/C(=C1\OC(=O)C(c2ccccc2)C1=O)c1ccccc1 (stereo not given),x,-2%,x,x,x,13µM*
CN(C)/C=N/c1sc2c(c1C#N)CCC2,1%,-6%,-9%,9%,5%,-29%
COc1ccc(/C=C/c2nnc(NC(C)=O)s2)cc1,0.13µM*,x,1.9µM*,1.1µM*,2.3µM*,x
COc1ccccc1NC(=O)c1oc2ccc(C)cc2c1C,u,14%,9.5µM*,u,u,u
C=CCc1cccc(C=NNC(=O)CN2CCN(Cc3ccccc3)CC2)c1O,-33%[46.1 µM],x,x,-13%[46.1 µM],x,x
CCN(CC(=O)Nc1ccc2c(c1)OCCO2)C(=O)c1ccc(Cl)cc1Cl,1.4µM*,x,7.6µM*,4µM*,u,x
O=C(NCc1cccnc1)c1cc(-c2cccs2)on1,u,-2%,u,u,10%,0%
NC(=O)c1ccsc1NC(=O)COc1ccccc1,3.2µM*,-28%,12µM*,u,8.9µM*,13µM*
CN(Cc1cccc(-n2cccn2)c1)C(=O)CCc1nnc(C2CCCCC2)o1,u,-4%,17µM*,12%,10%,x
Oc1cccc(/C=N/Nc2cccc3cccnc23)c1,u,-16%,0.67µM*,u,u,x
Cc1ccc(C)c(-c2ccc(C(=O)O)o2)c1,x,4%[39.9 µM],x,x,x,x
CN(C)CCCN(C(=O)c1ccco1)c1nc(-c2ccc(Cl)cc2)cs1,-8%,x,-10%,6%,0%,x
NC(=O)C1CCN(C(=O)c2ccc3nc(N4CCCCC4)sc3c2)CC1,3.2µM*,x,u,2.8µM*,u,x
CCS(=O)(=O)c1nc(S(=O)(=O)c2ccc(Cl)cc2)c(NCc2ccc(Cl)cc2)s1,x,x,-1%,x,x,-8%
O=C(NCCCSc1ccccc1)c1cnc(Cl)c(Cl)c1,0%,x,-10%,-10%,-2%,x
O=C(CCSc1ccccc1)Nc1nc2c(s1)CCCC2,28%,-5%,19µM*,30%,23µM*,8%
O=C(O)c1cccc(N2C(=O)C3CC=CCC3C2=O)c1 (stereo not given),-2%,0%,1%,-2%,1%,-1%
COC(=O)c1sc(-c2ccc(Cl)cc2)cc1NC(=O)CSCC(=O)O,1%,x,13µM*,-1%,0%,x
O=C(Nc1ccc(F)cc1)C1CCCO1 (stereo not given),-15%,-2%,-11%,-4%,0%,0%
c1ncc(-c2ccc3c(c2)OCO3)c(NCCc2cnc[nH]2)n1,x,-4%,x,x,x,-6%
SMILES,Rab9 prom act,KinaseGlo FLuc,FLuc modulator,NPC1 promoter act,ELG1 genotoxic,SMN2 splice enh
COc1ccc(Br)cc1C1C(C(=O)Nc2ccc(C)cc2C)=C(C)Nc2ncnn21 (stereo not given),x,x,-3%,x,x,-5%
CN(C)c1ccc(CNc2ncc(Br)cc2Br)cc1,7%,-2%,19µM*,19%,11%,17%
COc1ccc(CNC(=O)Cc2c(C)c3cc4c(C)coc4cc3oc2=O)cc1,x,x,-1%,x,x,8%
O=C(NCc1ccccc1Br)c1ccc2c(c1)nc1n2CCOC1,x,x,-3%,x,x,x
Cc1ccc(C(=O)N/C(=C\c2ccc(Cl)cc2)C(=O)NC2CCCCC2)cc1,x,x,-6%,x,x,5%
O=C(N/N=C/c1ccc(Cl)cc1Cl)c1n[nH]c2c1CCCC2,14%,-1%,u,0%,u,14µM*
O=C(/C=C/c1ccccc1[N+](=O)[O-])c1ccc(F)cc1,26%,1%,13µM*,15%,u,-13%
COCCNc1oc(/C=C/c2ccccc2)nc1C#N,3.5µM*,x,11µM*,u,18µM*,x
